In PubChem BioAssay AID1903 (Southern Research Specialized Biocontainment Screening …, 2009):
The whole screen tested about 310,000 compounds, of which about 1,200 (0.39%) were called active. The rule behind the calls is not given here. The list is a sample of the results. Results with a measured potency or affinity are listed apart.

These molecules were tested against Large T antigen (Simian virus 40) (UniProt P03070) (assay: TAg ATPase/helicase activity blockers – biochemical (AID 1903)). Conditions: SV40 large T antigen ATPase/helicase inhibition assay; at 20 µM; stronger effect = higher value.
Sequence of Large T antigen (Simian virus 40) (P03070 whole entry, looked up): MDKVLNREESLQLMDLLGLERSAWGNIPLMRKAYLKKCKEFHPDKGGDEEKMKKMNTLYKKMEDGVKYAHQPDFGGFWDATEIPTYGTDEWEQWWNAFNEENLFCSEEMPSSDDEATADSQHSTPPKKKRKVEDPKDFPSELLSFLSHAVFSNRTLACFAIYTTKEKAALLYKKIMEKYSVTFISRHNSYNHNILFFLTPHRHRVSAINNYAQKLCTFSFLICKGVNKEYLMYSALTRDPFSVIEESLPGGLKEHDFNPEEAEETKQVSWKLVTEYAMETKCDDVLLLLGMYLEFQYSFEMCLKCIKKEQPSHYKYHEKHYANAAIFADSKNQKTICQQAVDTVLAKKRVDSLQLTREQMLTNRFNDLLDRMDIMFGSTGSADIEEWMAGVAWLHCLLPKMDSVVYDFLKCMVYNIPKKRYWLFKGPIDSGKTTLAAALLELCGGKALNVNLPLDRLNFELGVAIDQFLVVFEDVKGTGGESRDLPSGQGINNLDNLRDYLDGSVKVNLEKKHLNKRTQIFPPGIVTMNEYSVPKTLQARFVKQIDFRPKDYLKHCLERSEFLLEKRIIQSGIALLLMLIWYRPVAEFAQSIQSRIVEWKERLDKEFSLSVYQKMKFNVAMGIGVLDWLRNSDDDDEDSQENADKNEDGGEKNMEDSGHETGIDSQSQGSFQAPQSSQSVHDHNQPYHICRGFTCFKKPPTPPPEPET

inhibition, inactive:
CC(NC(=O)Cn1c(NCCO)nc2ccccc21)c1ccccc1 (stereo not drawn) -0.56%
CCOc1ccc(C(=O)NC(C(=O)NCc2ccccc2OC)C(C)C)cc1 (stereo not drawn) 20.8%
Cc1ccc(CNC(=O)c2ccccc2NC(=O)CN2CC(C)OC(C)C2)cc1 (stereo not drawn) 2.54%
Cc1ccc(S(=O)(=O)N(C)C)cc1NC(=O)COC(=O)c1ccc2c(c1)NC(=O)CS2 2.57%
CC(CN1CCCCC1)OC(=O)c1ccc(Cl)cc1 (stereo not drawn) -0.49%
Cc1[nH]c2ccccc2c1-c1csc(NC(=O)CN2CCOCC2)n1 35.5%
Cc1[nH]c2ccccc2c1-c1csc(NC(=O)CSCCO)n1 23.2%
Cc1ccc(CNC(=O)COC(=O)c2cc3c(s2)CCC(C)C3)cc1 (stereo not drawn) 0.58%
C#CCOCCOCCOCCNc1nc(N2CCN(C(=O)Cn3cc(CCCN=C(N)N)nn3)CC2)nc(N2CCN(C(=O)[C@H](CCCCN)n3cc(CCCC)nn3)CC2)n1 10.3%
O=C(NC1CC1)c1scc2c1OCCO2 -3.94%
COc1ccc(CNC(=O)C/C(C)=N/NC(=O)Cc2ccc(OC)c(OC)c2)cc1 9.86%
COC(C(=O)Nc1ccc(NC(=O)C(OC)c2ccccc2)cc1)c1ccccc1 (stereo not drawn) 0.71%
COc1cc(NC(=O)C/C(C)=N/NC(=O)C(OC)c2ccccc2)c(OC)cc1Cl (stereo not drawn) 7.44%
COc1ccc(CC(=O)N/N=C(\C)CC(=O)Nc2ccc3c(c2)OCCO3)cc1OC 8.47%
CC(=O)NC(C)Cc1cn(Cc2ccccc2)c2ccccc12 (stereo not drawn) 19.1%
COC(=O)c1sc(NC(=O)c2cccc([N+](=O)[O-])c2)c(C(N)=O)c1C 9.65%
Cc1ccccc1CNCCCSc1ncccn1 11.1%
COc1ccc(CN2CCCCCC2)c(C)c1C 12.7%
CC(C)(C)c1cc2nc(N)nc(N)n2n1 8.32%
O=C(Nc1ccccc1Cl)c1ccc(COc2ccc3c(c2)CCC3)cc1 20.5%
CN(C(=O)CC(NC(=O)c1ccccc1Cl)c1ccccc1)c1ccccc1 (stereo not drawn) 12.8%
COc1cc2cccc(OC)c(=O)c2c(O)c1OC 2.12%
COc1cc2ccc3c(CCN(C)C)cc(OC)c(OC)c3c2cc1OC 6.37%
CC(=O)Nc1ccc(S(=O)(=O)Oc2ccccc2N2CCCCC2)cc1 2.71%
COc1cc(/C=N/n2cnnc2)ccc1OC(=O)c1cccnc1 27.4%
CCOc1cc(/C=N/NC(=O)C(=O)N/N=C/c2ccc(O)c(OCC)c2)ccc1O 8.63%
Cc1ccc(/C=N\NC(=O)CC(=O)NCCc2ccccc2)cc1 7.24%
CCOc1cc(/C=N/NC(=O)C2CCCC2)ccc1O 36.2%
CCOc1ccc(/C=N\NC(=O)CC(=O)NCCc2ccccc2)cc1 4.85%
COc1ccccc1/C=N/NC(=O)CC(=O)NCCc1ccccc1 9.39%
COc1ccc(/C=N/NC(=O)CC(=O)NCCc2ccccc2)cc1OC -5.15%
COc1cc(/C=N/n2cnnc2)ccc1OC(=O)c1ccco1 24.8%
CC(Nc1c[nH]c(=O)[nH]c1=O)c1ccccc1 (stereo not drawn) 28.4%
N#CC1=C(N)N2C(=C(C#N)C13CCCCC3)SC1CCCCC12O (stereo not drawn) 2.16%
CCc1cc(Cn2nc(-c3ccccc3)cc2C(=O)NCc2ccccc2OC)on1 2.01%
COc1ccccc1CC(NC(C)=O)C(=O)N1CCN(C(=O)Nc2ccccc2Cl)CC1 (stereo not drawn) 11.4%
Cc1ccc(NC(=O)c2ccc3nsnc3c2)c(C)c1 3.08%
O=C(NC(C1CC1)C1CC1)C1CCC(=O)N(CCCN2CCCC2=O)C1 (stereo not drawn) 8.58%
FC(F)(F)c1cccc(Nc2nc(N3CCOCC3)nc(N3CCOCC3)n2)c1 6.77%
COc1ccc(/C=C2\CCC(C3CCCC3)C2=O)c(OC)c1OC (stereo not drawn) 15.3%
Cc1ccc(S(=O)(=O)Nc2ccc(Oc3cccnc3)nc2)cc1 9.11%
CC(=O)Nc1ccc(SC[C@H](c2ccccc2)N2CCN(CCc3ccccc3)CCC2=O)cc1 16.3%
COc1ccc(-c2nnc(-c3cc4ccccc4oc3=O)o2)cc1 -1.16%
O=C(C1CCCN(Cc2cccc(Cl)c2)C1)N1CCCCC1 (stereo not drawn) 2.11%
COc1cc(SC)ccc1C(=O)Nc1ncc(Cl)cc1Cl -2.54%
CNC(=S)N/N=C/c1cn(CCOc2ccc(OC)cc2)c2ccccc12 6.11%
Cc1c(CN(C)C)c2c(n1Cc1ccccc1)C(=O)c1ccccc1-2 2.92%
CCOc1cc(/C=N/n2cnnc2)cc(Br)c1O 23.3%
CCOc1cc(/C=N/n2c(C)nnc2C)ccc1O 27.2%
Clc1ccccc1Cn1nc(-c2ccccc2)nc1-c1ccccc1 1.23%
Cn1ccnc1SCC(=O)Nc1cc(C(F)(F)F)ccc1N1CCOCC1 7.01%
COC(=O)c1ccc2c(=O)n(-c3ccc(OC)cc3)c(=S)[nH]c2c1 6.42%
O=C(COC(=O)CCC1CCCC1)NCc1ccc(Cl)cc1 17.3%
COC(=O)c1cn(CCOc2ccccc2F)c2ccccc12 1.53%
O=[N+]([O-])c1cn(Cc2ccc(Cl)cc2)cn1 1.06%
Cc1cccc(N2C(=O)/C(=C\c3ccc(C(=O)O)cc3)c3ccccc3C2=O)c1 36.5%
CCOc1cc(/C=C2\C(=O)N(c3cccc(C(F)(F)F)c3)C(=O)c3ccccc32)ccc1O 9.18%
CC(C)c1nnc(NC(=O)c2cccnc2)s1 2.86%
O=C(Nc1ccccc1)NC1(C(=O)N2CCC(O)CC2)CCCCC1 4.76%
OC1CCN(C(=S)Nc2ccc(Oc3ccccc3)cc2)CC1 -15.6%
C/C(=N\NC(=O)C(C)Sc1ccccc1)C(C)(C)C (stereo not drawn) 17.5%
OCCc1ccc(O)cc1 27%
CC(CCc1ccc(O)cc1)NCc1ccc(Br)cc1 (stereo not drawn) 3.95%
N/C(=N\OC(=O)Cc1cccs1)c1cccc([N+](=O)[O-])c1 3.85%
COc1cc(Br)c(C2C(C#N)=C(N)Oc3n[nH]c(-c4cccnc4)c32)cc1OC (stereo not drawn) 18.6%
COc1cc(OC)cc(C2C(C#N)=C(N)Oc3n[nH]c(-c4cccnc4)c32)c1 (stereo not drawn) 16.8%
COc1cc(OC)c2c(c1)C(=O)OC2OC (stereo not drawn) 2.96%
CC(NC(=O)CS(=O)(=O)c1ccccc1)c1ccccc1 (stereo not drawn) 25%
COc1ccc(-c2cccc(C(=O)N3CCOCC3)c2)cc1 9.81%
O=C(c1ccc2ccccc2c1)N1CCCC1 0.92%
O=C(c1ccc2ncsc2c1)N1CCCCC1 18.2%
O=C(c1ccc2ncsc2c1)N1CCN(c2ccccc2Cl)CC1 11.3%
O=C(c1cccc(-c2ccc(O)cc2)c1)N1CCN(c2ccc(F)cc2)CC1 1.57%
O=C(c1ccc2ccccc2c1)N1CCN(c2ccccc2)CC1 10.3%
CCOC(=O)c1nn(-c2ccc(F)cc2)c(=O)cc1OCC(=O)N1CCN(c2ccccc2)CC1 5.17%
CCN(CC)C(=O)C[n+]1ccc(C(N)=O)cc1 4.68%
Fc1ccccc1/C=N/n1c(COc2ccccc2)n[nH]c1=S 6%
Cc1cc(Br)cc(Cl)c1OCC(=O)NC(=O)NCc1ccccc1 1.39%
CCN1C(=O)[C@H]2[C@@H](c3ccc(C)cc3)N3C(=O)N(c4ccc(C(F)(F)F)cc4)C(=O)[C@@]3(Cc3ccccc3)[C@H]2C1=O 4.67%
CC(C)C[C@H](NC(=O)CCn1nnc2ccccc2c1=O)C(=O)O 9.82%
O=C(O)CNC(=S)N(Cc1ccccc1F)C1CCCCC1 4.15%
O=C(Oc1ccc(-c2cnc3ccccc3n2)cc1)c1cccc([N+](=O)[O-])c1 3.96%
O=C(Oc1ccc(-c2cnc3ccccc3n2)cc1)c1cc([N+](=O)[O-])ccc1Cl 7.12%
COCC(C)NC(=O)c1noc2c1CCc1cc(OC)ccc1-2 (stereo not drawn) -0.97%
CCOc1ccc(NCc2cc3cc(OC)ccc3[nH]c2=O)cc1 28.1%
Cc1ccc2nc(-c3cccc(N)c3)[nH]c2c1 5.37%
Cc1ccc2nc(-c3ccccc3N)[nH]c2c1 -2.07%
CCOC(=O)c1c(S(=O)(=O)NCc2ccc(C)o2)c(C)n(C)c1C 2.28%
COc1ccc(CCC(=O)Nc2ccc(N3CCOCC3)cc2)cc1 8.67%
COc1ccc(OCC(=O)Nc2ccc(N3CCOCC3)cc2)cc1 12.4%
c1cc(CNc2ccc(N3CCOCC3)cc2)ccn1 1.95%
CC(C)c1ccc(CNc2ccc(N3CCOCC3)cc2)cc1 9.24%
COc1cccc2cc(C(=O)N(Cc3cccs3)CC3CCCO3)c(=O)oc12 (stereo not drawn) 5.05%
CCn1cc(C2=NC(c3ccccc3)CO2)c2ccccc21 (stereo not drawn) 14.4%
Cc1ccc(Sc2ncnc(N)c2[N+](=O)[O-])cc1 2.16%
CNc1cc(Cl)nc(SC)n1 5.2%
CSc1nc(Cl)cc(Nc2ccccc2N)n1 22%
CCNC(=O)O/N=C1\CCCCC1c1ccc([N+](=O)[O-])cc1[N+](=O)[O-] (stereo not drawn) 11.8%
